Source: PubChem BioAssay (National Center for Advancing Translational Sciences (NCATS))
The full list was thinned out, with hits kept by preference.
p53ts 32C tox = qHTS Screen for Compounds that Selectively Target Cancer Cells with p53 Mutations: Cytotoxicity of p53ts Cells at the Permissive Temperature | H1299-p53A138V at 32C, ATP luminescence viability, 24 h | Potency, µM (doses to about 46.1 µM), without a hit: at the highest dose activity change, negative = cytotoxicity, most hits filed as cytotoxic | 130,000 tested, 0.93% active;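 also: potency is read from the fitted curve at half-maximal effect; 0% = DMSO and -100% = full killing by reference compound; nearly all actives have a fitted effect of over 55% in size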
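Cells: H1299 p53ts (A138V), 600/well, pre-incubated 16–30 h at 37C. Cpd up to 46 uM, 24 h, 32C. Readout: ATPlite luminescence, 20 min RT. Normalization: DMSO vs tamoxifen 100 uM. AC50 by Hill equation.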
Hsp90 Hop PPI = qHTS Assay for Disrupters of an Hsp90 Co-Chaperone Interaction; Hsp90 C-terminal peptide / TPR2A (Hop) interaction, human; AlphaScreen TPR2A-His6 binding biotin-Hsp90 C-terminal peptide; Potency, µM (titrated, usually from 57 µM), for inactives: at the highest dose activity change, negative = inhibition; 71,000 tested, 0.44% active; AID 595, 2007; active = well fitted curve in either direction with a large enough effect; inconclusive = small, poorly fitted or top-dose-only effect, or another doubt; also: potency is read from the fitted curve at half-maximal effect; % is scaled to controls: 0 for no effect and ±100 for the full control effect
Luciferase inh = qHTS Assay for Inhibitors of Firefly Luciferase. Luciferin 4-monooxygenase (Photinus pyralis), P08659. purified firefly luciferase, luminescence, 8 min. Potency, µM (doses to about 57.1 µM), inactives show top-dose activity change, negative = inhibition, actives largely listed as inhibitors. 72,000 tested, 2.2% active; also: potency is read from the fitted curve at half-maximal effect; % is scaled to controls: 0 for no effect and ±100 for the full control effect; nearly all actives have a fitted effect of over 40% in size
Target sequence (P08659 whole entry, looked up): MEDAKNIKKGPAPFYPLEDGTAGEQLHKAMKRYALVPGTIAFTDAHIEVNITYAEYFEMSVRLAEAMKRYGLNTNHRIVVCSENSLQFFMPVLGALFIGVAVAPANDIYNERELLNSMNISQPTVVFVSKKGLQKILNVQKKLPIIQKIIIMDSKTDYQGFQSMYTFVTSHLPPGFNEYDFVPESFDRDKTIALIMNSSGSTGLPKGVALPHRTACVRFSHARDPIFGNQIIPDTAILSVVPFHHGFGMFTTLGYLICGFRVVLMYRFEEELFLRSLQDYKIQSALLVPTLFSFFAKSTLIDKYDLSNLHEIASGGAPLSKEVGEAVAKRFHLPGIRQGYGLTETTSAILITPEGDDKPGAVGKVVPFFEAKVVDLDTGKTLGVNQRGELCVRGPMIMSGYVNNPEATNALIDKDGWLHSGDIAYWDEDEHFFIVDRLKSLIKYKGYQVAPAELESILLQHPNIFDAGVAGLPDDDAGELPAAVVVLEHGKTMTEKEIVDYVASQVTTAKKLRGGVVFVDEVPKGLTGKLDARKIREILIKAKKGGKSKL
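Inhibition of light generation by firefly luciferase from ATP and luciferin was profiled with concentration-response curves per sample, ATP held at 10 uM within the enzyme's linear range. Plates were read by luminescence after an 8-minute ambient incubation.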
IkB sig inh = IkB Signaling; Potency, µM (doses to about 57.1 µM), for inactives: at the highest dose IkBa stabilization activation; 110,000 tested, 0.04% active; ABC-DLBCL IkBa-CBG/CBR dual luciferase ratio, 4 h; response scale: scaled: untreated 0%, proteasome inhibitor 100%; AID 445, 2006; active = well fitted curve in the direction sought with a large enough effect in the signal ratio, not every such curve was filed as active; inconclusive = small, poorly fitted or top-dose-only effect, or a change in a side signal; the % refers to the signal ratio;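 also: potency is read from the fitted curve at half-maximal effect; the direction sought is a rising ratio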
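Luminescence ratio of IκBα-fused green versus native red beetle luciferase in OCI-Ly3 cells, 4 h post-doxycycline with compound; red signal alone, scaled from basal (0%) to zero light (-100%), flagged nonspecific or cytotoxic effects.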
p53ts 39C tox = qHTS Screen for Compounds that Selectively Target Cancer Cells with p53 Mutations: Cytotoxicity of p53ts Cells at the Nonpermissive Temperature. H1299-p53A138V viability at 39C, ATP luminescence, 24 h. 130,000 tested, 1.5% active. Potency, µM (titrated, usually from 46.1 µM), for the others: top-dose activity change, negative = cell killing, usual class: cytotoxic; also: potency is read from the fitted curve at half-maximal effect; % is scaled to controls: 0 for no effect and ±100 for the full control effect; nearly all actives have a fitted effect of over 55% in size
IMPase cell inh = qHTS Assay for Identifying the Cell-Membrane Permeable IMPase Inhibitors; Inositol monophosphatase 1 (Rattus norvegicus), P97697; CHO-M1 cells, IP1 accumulation, HTRF TR-FRET ratio; inhibition (IP1 accumulation), % at 46.1 µM; 120,000 tested, under 10 active; AID 901, 2007; active = well fitted curve in the direction sought with a large enough effect in the signal ratio, not every such curve was filed as active; inconclusive = small, poorly fitted or top-dose-only effect, or a change in a side signal; inactive = no such curve, though single readings can be large or run the other way; the % refers to the signal ratio;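 also: cells stimulated with carbachol in lithium chloride buffer; plate controls were DMSO basal wells for no effect and reference inhibitor wells for full effect; higher means more IMPase inhibition seen as more IP1 and lower FRET ratio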
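Carbachol-driven Gq signalling in CHO-M1 cells (2000/well) generates IP1. Compounds that block IMPase raise IP1 and so reduce the FRET signal from Eu-anti-IP1 and d2-IP1 after a 10 min room-temperature lysis.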
* = called active by the depositor; u = inconclusive; x = not tested or not shown; [ ] = remark or other dose. Unless noted, calls follow the shape of the dose curve; as a rule, active = well fitted curve in the direction sought with a large enough effect; inconclusive = small, poorly fitted or top-dose-only effect, or another doubt; inactive = no such curve, though single readings can be large; an effect the other way counts as inactive or inconclusive.

SMILES	p53ts 32C tox	Hsp90 Hop PPI	Luciferase inh	IkB sig inh	p53ts 39C tox	IMPase cell inh
O=c1cc(-c2cccc(O)c2)oc2c(O)c(O)ccc12	u	-26%	-2%[11.4 µM]	2%[11.4 µM]	25µM*	u
COc1ccc(NC(=O)Cn2c(=O)n(-c3ccccc3)c(=O)c3c4c(sc32)CCCC4)cc1	u	x	x	u	25µM*	x
O=C(Cc1cc(=O)[nH]c(=O)[nH]1)NCCN1CCOCC1	13µM*	21%	7.9µM*	1%	u	-6
COc1cccc(CNc2ccc(Br)cn2)c1O	x	x	5µM*	x	x	10
Cn1nc(C(=O)N2CCN(c3ccc(F)cc3)CC2)c2c1-c1ccccc1SC2	u	x	x	0%	20µM*	x
Cc1cc(/C=c2/sc3nc4ccccc4n3c2=O)c(C)n1-c1ccccn1	x	x	0.5µM*	x	x	7
CCn1cc2nc(SCc3ccccc3)n(Cc3ccc(C)cc3)c(=O)c2n1	-1%	x	x	-2%	54%	x
O=C(Nc1ccc(N2CCCCC2)c(C(=O)O)c1)c1ccco1	3%	-2%	-1%	-1%	7%	1
CCCS(=O)(=O)c1ncc(Cl)c(C(=O)N2CCN(c3ccc(OC)cc3)CC2)n1	u	x	x	u	13µM*	x
Cc1ccc(S(=O)(=O)c2ccc(C)cc2)cc1	x	x	x	x	x	-1
c1ccc(N2CCN(c3nc4cc5c(cc4s3)OCO5)CC2)cc1	-6%	-3%	u	-3%	-4%	1
COc1ccc(-c2[nH]nc3nc(-c4cc(OC)c(OC)c(OC)c4)cc(C(=O)O)c23)cc1	-17%	x	x	0%	u	x
CC(C)c1ccc(Nc2c(-c3ccccn3)nc3ccccn23)cc1	-21%	x	x	u	16µM*	x
COc1cc2ccccc2cc1C(=O)Nc1cccnc1	-20%	0%	16µM*	-2%	-19%	-18
CCCCCCCCCCCCC/C=C\[C@@H](O)[C@H](CO)NC(C)=O	25%	1%	u	0%	32µM*	-1
Nc1ccc2oc(-c3ccccn3)nc2c1	u	-4%	20µM*	-1%	u	-8
CCC(CC)C(=O)Nc1nnc(S(=O)(=O)N(C)c2cc(C)cc(C)c2)s1	7%	x	x	-1%	-9%	x
O=C(CN1C(=O)CC(c2ccc(F)cc2)=Nc2ccccc21)NCc1ccccc1Cl	-26%	x	x	u	-17%	x
Cc1ccc(CNS(=O)(=O)c2ccc3[nH]c4c(c3c2)CCCCC4)cc1	-2%	x	x	u	20µM*	x
COc1ccc2c3c([nH]c2c1)[C@H]1C[C@@H]2[C@@H](C[C@@H](O)[C@H](OC)[C@H]2C(=O)O)CN1CC3	-1%[9.22 µM]	0%[11 µM]	0%[11.4 µM]	0%[11.4 µM]	20%[9.22 µM]	x
O=c1cnc2cncnc2n1Cc1ccc(F)cc1	-10%	-3%	0%[11.4 µM]	u	-25%	x
CCc1cccc2nc3c(c([Si](CC)(CC)CC)c12)Cn1c-3cccc1=O	u	25µM*	x	x	u	x
Cc1ccc(C(Nc2ccccn2)c2ccc3cccnc3c2O)cc1 (stereo not given)	u	x	x	u	u	11
Cn1c(SCc2ccc(C#N)cc2Cl)nc2ccccc21	u	28%	16µM*	-3%	u	8
COC(=O)CC1C(=O)NCCN1C(=O)CSc1nnc(Nc2ccc(OC)cc2)s1 (stereo not given)	u	-6%	16µM*	-1%	u	3
CO/N=C(\C(=O)N[C@@H]1C(=O)N2C(C(=O)O)=C(CSc3nc(=O)c(O)nn3C)CS[C@@H]12)c1csc(N)n1	-5%	-8%	5%	-6%	7%	-2
CCCCOc1ccc(-c2nnn(C(C)C(=O)OCC)n2)cc1 (stereo not given)	-8%	u	-2%	1%	-15%	8
